Potency data for 33 molecules are collected here from PubChem BioAssay (Tox21).

Values joined by “and” are separate entries in the source; they are usually repeats but may differ in a detail not shown here. Equal values may be shown once. Inconclusive results are not listed. A structure can be active in one record and inactive in another. Active and inactive are the calls of the source. Unless noted, calls come from the whole dose curve; as a rule, active = well fitted curve in the direction sought with a large enough effect in the repeat runs; inconclusive = weak or mixed curves; inactive = no such curve, though single readings can be large; an effect the other way counts as inactive or inconclusive.

The target in experiment [1] is Luciferin 4-monooxygenase (Photinus pyralis) (UniProt P08659). Put plainly: qHTS assay to identify small molecule inhibitors of firefly luciferase (AID 1224835). Note: nearly all actives have a fitted effect of over 25% in size. Note: potency is the fitted concentration of half-maximal effect. A digest of the protocol: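 Biochemical qHTS: compounds run as interplate titrations against purified firefly enzyme, with D-luciferin and ATP each at its KM concentration. Light output recorded by CCD imaging.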
Background: In qHTS, concentration-response curves come from the screen itself.

Experiment [2] in a line: qHTS assay to identify small molecule antagonists of the constitutive androstane receptor (CAR) signaling pathway - cell viability counter screen (AID 1224837). Note: series mostly up to about 92 µM; nearly all actives have a fitted effect of over 45% in size. A digest of the protocol:
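Multiplexed cytotoxicity read-out for the CAR antagonist screen: double-stable HepG2-CYP2B6-hCAR cells co-treated with 50 nM CITCO (final) and compound over 15 concentrations, incubated 23 hr, then assessed by CellTiter-Fluor fluorescence.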

Experiment [3] can be described thus: qHTS assay to identify small molecule antagonists of the estrogen related receptor signaling pathway with the pleiotropic PPARgamma coactivator (PGC) from Tox21 10K library - cell viability counter screen (AID 1224840; active = well fitted cell-killing curve with a large enough effect in the repeat runs, not every such curve was filed as active; note: nearly all actives have a fitted effect of over 40% in size; note: potency is the fitted concentration of half-maximal effect). A digest of the protocol:
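Step one, plate 2,000 PGC/ERR cells per well; step two, incubate 6 h at 37 C/5% CO2; step three, pin-transfer compounds; step four, incubate 17.5 h; step five, add CellTiter-Fluor and read fluorescence after 30 min.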

Experiment [4] in a line: qHTS assay to identify small molecule antagonists of the estrogen related receptor signaling pathway with the pleiotropic PPARgamma coactivator (PGC) from Tox21 10K library (AID 1224841; call rule not given here; note: actives are mostly falling curves and most rising ones were filed inactive; nearly all actives have a fitted effect of over 50% in size; note: potency is the fitted concentration of half-maximal effect). The procedure, abridged: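 Antagonism in this quantitative HTS is taken from loss of luciferase signal in PGC/ERR cells. Cells (2,000/well) are treated with compounds in DMSO after a 6 h settling period and read by One-Glo luminescence after 18 h.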

Experiment [5] in a line: qHTS assay to identify small molecule agonists of the estrogen related receptor signaling pathway with the pleiotropic PPARgamma coactivator (PGC) from Tox21 10K library (AID 1224842). Note: nearly all actives have a fitted effect of over 15% in size. The procedure, abridged: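 PGC/ERR reporter cell line, 2,000 cells per well, incubated 6 h at 37 C before 23 nL compound in DMSO was added. After 18 h at 37 C, One-Glo luminescence read following 30 min at room temperature.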

A short description of experiment [6]: qHTS assay to identify small molecule agonists of the constitutive androstane receptor (CAR) signaling pathway - cell viability counter screen (AID 1224836). Note: series mostly up to about 92 µM; nearly all actives have a fitted effect of over 45% in size. A digest of the protocol: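 Fluorescence from CellTiter-Fluor indicates live cells after 23 h exposure. The human hepatoma line expresses hCAR and a CYP2B6-2.2kb reporter. Incubation medium contains 0.75 uM PK11195 (final).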

Experiment [7] has as its target Nuclear receptor subfamily 1 group I member 3 (Homo sapiens) (UniProt Q14994). Put plainly: qHTS assay to identify small molecule antagonists of the constitutive androstane receptor (CAR) signaling pathway (AID 1224838). Note: nearly all actives have a fitted effect of over 40% in size. The procedure, abridged: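 Compounds were titrated across 15 concentrations onto HepG2 cells double-stably expressing hCAR and a CYP2B6-2.2kb reporter, together with 50 nM CITCO (final). After 24 h at 37 C, luciferase activity was measured by luminescence.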

Experiment [8] has the same target. Put plainly: qHTS assay to identify small molecule agonists of the constitutive androstane receptor (CAR) signaling pathway (AID 1224839). Note: nearly all actives have a fitted effect of over 15% in size. Note: potency is the fitted concentration of half-maximal effect. A digest of the protocol:
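Stable hCAR/CYP2B6-2.2kb HepG2 line in DMEM with 10% FBS; compounds (15 concentrations) and 0.75 uM PK11195 final, 24 h at 37 C/5% CO2, then ONE-Glo luminescence after 30 min.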

Chain of Nuclear receptor subfamily 1 group I member 3 (Homo sapiens) (Q14994 whole entry, looked up): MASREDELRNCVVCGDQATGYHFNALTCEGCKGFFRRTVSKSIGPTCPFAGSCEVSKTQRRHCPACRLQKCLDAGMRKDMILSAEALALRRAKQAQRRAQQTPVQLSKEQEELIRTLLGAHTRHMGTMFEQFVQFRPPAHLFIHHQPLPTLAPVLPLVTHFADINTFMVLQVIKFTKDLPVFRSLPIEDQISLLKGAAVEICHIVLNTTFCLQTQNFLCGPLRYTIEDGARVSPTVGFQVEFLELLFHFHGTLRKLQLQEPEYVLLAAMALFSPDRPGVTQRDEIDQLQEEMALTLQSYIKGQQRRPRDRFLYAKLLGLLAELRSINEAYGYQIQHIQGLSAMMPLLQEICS
Chain of Luciferin 4-monooxygenase (Photinus pyralis) (P08659 whole entry, looked up): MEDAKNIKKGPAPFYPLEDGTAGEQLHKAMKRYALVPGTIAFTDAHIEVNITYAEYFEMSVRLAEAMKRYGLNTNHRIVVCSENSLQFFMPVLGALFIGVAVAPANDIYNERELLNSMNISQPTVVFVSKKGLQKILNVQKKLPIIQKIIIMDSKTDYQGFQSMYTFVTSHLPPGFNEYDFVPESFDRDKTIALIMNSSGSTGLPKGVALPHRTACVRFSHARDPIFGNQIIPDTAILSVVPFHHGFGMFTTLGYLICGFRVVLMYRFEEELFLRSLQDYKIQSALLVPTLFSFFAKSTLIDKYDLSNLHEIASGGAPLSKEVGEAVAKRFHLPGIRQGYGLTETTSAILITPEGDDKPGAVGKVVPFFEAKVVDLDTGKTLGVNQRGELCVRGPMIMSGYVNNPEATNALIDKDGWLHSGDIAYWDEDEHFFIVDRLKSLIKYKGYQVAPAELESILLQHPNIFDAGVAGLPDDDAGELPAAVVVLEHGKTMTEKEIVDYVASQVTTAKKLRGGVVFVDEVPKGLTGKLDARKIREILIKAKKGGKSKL

`CCN(CC)N=O`: the Potency entry in experiment [1], in experiment [2], in experiment [3], in experiment [4] and in experiment [5] was “inactive” in each case.

As to `CCCCN(CC)c1c([N+](=O)[O-])cc(C(F)(F)F)cc1[N+](=O)[O-]`, the Potency entry in experiment [1], in experiment [6], in experiment [2], in experiment [7], in experiment [3] and in experiment [4] was “inactive” in each case. Further, the Potency entry in experiment [5] is “inactive”.

For `COP(=S)(OC)Oc1ccc([N+](=O)[O-])cc1`, the Potency entry in experiment [6], in experiment [2], in experiment [7] and in experiment [8] was “inactive” throughout.

Turning to `Nc1ccc(Cl)c(Cl)c1`, the Potency entry in experiment [1], in experiment [2], in experiment [7], in experiment [8], in experiment [3] and in experiment [4] was “inactive” each time. The Potency result in experiment [5] is “inactive”.

For the molecule `O=P(Oc1ccccc1)(Oc1ccccc1)Oc1ccccc1`, the Potency result in experiment [1], in experiment [2], in experiment [7], in experiment [3] and in experiment [5] was “inactive” throughout. Also, the Potency in experiment [8] is 21.6 µM (active) and 19.3 µM (active); in experiment [4] it was 13.6 µM (active).

Regarding `Nc1ccc(-c2ccc(N)c(N)c2)cc1N`, the Potency in experiment [1] was 35.5 µM (active). In experiment [2], the Potency result is “inactive”.

Take `CCC(C)(C)c1ccc(O)cc1`: in experiment [1], the Potency is 40.4 µM (active) and 63.3 µM (active). For the same molecule, the Potency result in experiment [6], in experiment [2], in experiment [3], in experiment [4] and in experiment [5] was “inactive” throughout.

For `CCCCN(CCCC)N=O`, the Potency entry in experiment [1], in experiment [2] and in experiment [3] was “inactive” in each case.

Consider `CC1(C)C(C=C(Cl)Cl)C1C(=O)OC(C#N)c1cccc(Oc2ccccc2)c1` (stereo not drawn), for which the Potency entry in experiment [1], in experiment [2], in experiment [7] and in experiment [3] was “inactive” each time.

On to `CCN(CC)C(=O)SCc1ccc(Cl)cc1`, for which, in experiment [1], the Potency is 35.6 µM (active). For the same molecule, the Potency result in experiment [6], in experiment [2], in experiment [3], in experiment [4] and in experiment [5] was “inactive” throughout.

Turning to `Oc1cc(Cl)ccc1Cl`, the Potency result in experiment [1], in experiment [2] and in experiment [3] was “inactive” each time.

For the molecule `CCc1cccc(CC)c1N(COC)C(=O)CCl`, the Potency result in experiment [1], in experiment [2], in experiment [7] and in experiment [3] was “inactive” throughout. For the same molecule, the Potency in experiment [8] is 18.7 µM (active) and 19.3 µM (active).

As for `CCCCCCCCCCCOC(=O)c1ccccc1C(=O)OCCCCCCCCCCC`, the Potency entry in experiment [1], in experiment [6], in experiment [2] and in experiment [3] was “inactive” in each case.

For `NCc1cccnc1`, the Potency result in experiment [1], in experiment [2], in experiment [7], in experiment [8], in experiment [3] and in experiment [4] was “inactive” in each case. The Potency result in experiment [5] is “inactive”.

In the case of `CCOCN(C(=O)CCl)c1c(C)cccc1CC`, the Potency result in experiment [1], in experiment [2], in experiment [7], in experiment [3] and in experiment [5] was “inactive” each time. In addition, the Potency in experiment [8] is 18.3 µM (active) and 15.4 µM (active); in experiment [4], 36.4 µM (active) and 13.7 µM (active).

On to `Cc1ccccc1[N+](=O)[O-]`, for which the Potency entry in experiment [1], in experiment [2], in experiment [7], in experiment [8] and in experiment [3] was “inactive” throughout.

Take `c1cc(OCC2CO2)ccc1Cc1ccc(OCC2CO2)cc1` (stereo not drawn): the Potency result in experiment [1], in experiment [2], in experiment [7], in experiment [8] and in experiment [3] was “inactive” in each case.

For `c1ccc(NNc2ccccc2)cc1`, the Potency in experiment [1] is 25.4 µM (active) and 17.8 µM (active). In addition, the Potency entry in experiment [6], in experiment [2], in experiment [3], in experiment [4] and in experiment [5] was “inactive” in each case.

For `CC(C)C(=O)OCC(C)(C)C(OC(=O)C(C)C)C(C)C` (stereo not drawn), the Potency entry in experiment [1], in experiment [6], in experiment [2], in experiment [7], in experiment [8] and in experiment [3] was “inactive” each time. For the same molecule, the Potency result in experiment [4] and in experiment [5] was “inactive” in each case.

Consider `Oc1ccc(-c2ccccc2)cc1`, for which the Potency in experiment [1] was 39.4 µM (active) and 39.9 µM (active); in experiment [8] it was 53.8 µM (active) and 54.5 µM (active). Moreover, the Potency result in experiment [2], in experiment [7], in experiment [3], in experiment [4] and in experiment [5] was “inactive” in each case.

For the molecule `O=C(CCl)c1ccccc1`, the Potency entry in experiment [1], in experiment [6], in experiment [2] and in experiment [3] was “inactive” each time.

Regarding `CC(C)=CC1C(C(=O)OCc2coc(Cc3ccccc3)c2)C1(C)C` (stereo not drawn), the Potency entry in experiment [1], in experiment [2], in experiment [7] and in experiment [3] was “inactive” throughout. The Potency in experiment [8] is 34.4 µM (active) and 27.3 µM (active).

Regarding `O=C(O)CC[N+](=O)[O-]`, the Potency entry in experiment [1], in experiment [6], in experiment [2] and in experiment [3] was “inactive” each time.

On to `c1nc[nH]n1`, for which the Potency entry in experiment [1], in experiment [2], in experiment [7], in experiment [8], in experiment [3] and in experiment [4] was “inactive” in each case. Also, the Potency entry in experiment [5] was “inactive”.

Turning to `O=C(O)C(F)(F)C(F)(F)C(F)(F)C(F)(F)C(F)(F)C(F)(F)C(F)(F)F`, the Potency result in experiment [1], in experiment [6], in experiment [2] and in experiment [3] was “inactive” throughout.

As to `c1ccc(P(c2ccccc2)c2ccccc2)cc1`, the Potency entry in experiment [1], in experiment [2], in experiment [7] and in experiment [3] was “inactive” each time.

Take `N#CCCCl`: the Potency entry in experiment [1], in experiment [2], in experiment [7], in experiment [8] and in experiment [3] was “inactive” each time.

For `CCC(C)c1cc([N+](=O)[O-])cc([N+](=O)[O-])c1O` (stereo not drawn), the Potency entry in experiment [1], in experiment [7], in experiment [8] and in experiment [5] was “inactive” in each case. The Potency entry in experiment [3] was “inactive and 17.2 µM (active)”; in experiment [4], “inactive and 10.9 µM (active)”.

Regarding `O=C(NC(=O)c1c(F)cccc1F)Nc1ccc(Cl)cc1`, the Potency result in experiment [1], in experiment [2], in experiment [7] and in experiment [3] was “inactive” throughout. The Potency result in experiment [8] was “inactive and 1.22 µM (active)”.

In the case of `CCC(C)c1ccc(O)cc1` (stereo not drawn), the Potency in experiment [1] was 71.6 µM (active). Also, the Potency entry in experiment [6], in experiment [2], in experiment [7], in experiment [8], in experiment [3] and in experiment [4] was “inactive” each time. For the same molecule, the Potency entry in experiment [5] was “inactive”.

Consider `Nc1c(Cl)cc([N+](=O)[O-])cc1Cl`, for which the Potency result in experiment [1], in experiment [6], in experiment [2], in experiment [7], in experiment [8] and in experiment [3] was “inactive” throughout. Further, in experiment [5], the Potency entry is “inactive”. For the same molecule, the Potency in experiment [4] was 48.9 µM (active) and 27.3 µM (active).

For the molecule `CCCCOCCOP(=O)(OCCOCCCC)OCCOCCCC`, the Potency entry in experiment [1], in experiment [6], in experiment [2], in experiment [7], in experiment [8] and in experiment [3] was “inactive” throughout.

On to `c1ccc(-c2cccc(-c3ccccc3)c2)cc1`, for which, in experiment [1], the Potency is 9.03 µM (active) and 7.96 µM (active). Moreover, the Potency result in experiment [6], in experiment [2] and in experiment [3] was “inactive” throughout.
